Compound activity: PubChem BioAssay, Broad Institute
The list is not random: actives were taken first. Their share in the collection is about 3.4%.
LGR2 antag = blocks bursicon-induced cAMP signaling via Drosophila LGR2 | HEK293 LGR2, CRE-luciferase, bursicon-stimulated, 4 h | inhibition, % at 9.99 µM | actives 0.35% (n = 380,000) | AID 720647;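 active = drop in luminescence signal, shown as inhibition above about 50% in the replicate tests, limit read from the data, passing the limit was not always enough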;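 note: agonist challenge used bursicon conditioned medium at about half maximal strength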
rRNA inh HTS = selective bacterial rRNA inhibition in E. coli; E. coli WT GFP vs humanized-ribosome RFP mutants, fluorescence, 24 h; active compounds read low; DMSO median 0, no signal -100; AID 720706; actives 1.6% (n = 350,000); GFP signal change (wild-type ribosome), % (no concentration beside the values);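 active = significant combined selectivity score with lowered wild-type GFP, culture density cut under 30%, mutant RFP and density less affected; inactive = any of these conditions unmet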
EWS-Fli inh = blocks EWS/Fli oncoprotein-driven transcription; AID 651661; inhibition, % at 12.6 µM; A673 NR0B1-luciferase reporter, viability-normalised; actives 0.67% (n = 350,000);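 active = mean inhibition of at least 50% after viability correction, with every replicate also passing that limit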;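 note: firefly luciferase signal divided by Alamar Blue viability fluorescence both relative to DMSO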
PAX8 reporter = PAX8 transcriptional activity inhibition. RMG-I TPO-luciferase reporter, SteadyGlo, 24 h. inhibition, % at 12.6 µM. actives 1.2% (n = 360,000);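 active = mean replicate inhibition at least 60% with every replicate also reaching 60%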;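 note: luciferase light reporting Pax8 driven TPO promoter activity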
SIRT5 block = inhibitors of human sirtuin-5 desuccinylase | Purified SirT5, succinyl-peptide AMC, trypsin-coupled fluorescence | inhibition, % at 15 µM | actives 1.1% (n = 330,000) | AID 652115; in the data active = inhibition above about 15%
Target sequence (Q9NXA8 whole entry, looked up): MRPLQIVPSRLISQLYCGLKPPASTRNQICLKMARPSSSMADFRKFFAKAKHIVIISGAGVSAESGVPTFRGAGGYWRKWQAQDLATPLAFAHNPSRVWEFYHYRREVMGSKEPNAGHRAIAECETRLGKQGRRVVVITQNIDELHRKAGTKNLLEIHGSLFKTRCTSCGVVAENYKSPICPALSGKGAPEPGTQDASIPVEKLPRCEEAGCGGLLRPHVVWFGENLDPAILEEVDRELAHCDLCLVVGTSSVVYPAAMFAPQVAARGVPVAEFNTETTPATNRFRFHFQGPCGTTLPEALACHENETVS
PGC1a acetyl inh = lowers PGC1a acetylation signal in U2OS cells | AID 651687 | inhibition, % at 15.6 µM | actives 0.17% (n = 350,000) | AlphaScreen anti-acetyl-lysine; with virally co-expressed GCN5 acetyltransferase;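 active = every replicate shows inhibition of at least 40%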
DNA binder FP = small molecule DNA binding by fluorescence polarization. shares compounds with EWS-Fli inh. salmon sperm DNA acridine orange fluorescence polarization. AC35, µM (series often up to 68 µM). actives 2% (n = 640). AID 720586;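 active = fitted curve reaches a 35% signal fall AC35 below twice the sample's top valid tested dose, actives reach about 48 µM in these data; inactive = the rest, including activity in the rising direction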;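 note: lower polarization ratio signals compound binding to DNA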
Of the large screens only hits and unclear results are named; the others gave an inactive call (follow-up assays come after a bar, where shown); ! = repeats disagree.

Cc1ccccc1N=CC1=C(O)c2ccccc2C1=O	LGR2 antag 101, EWS-Fli inh 77 | DNA binder FP inactive
COc1cc(/C=N/n2nnnc2N)ccc1OCc1c(C)no[n+]1[O-]	none (no result: rRNA inh HTS, EWS-Fli inh, SIRT5 block, PGC1a acetyl inh)
O=C1c2ccccc2C(=O)c2cc(N3CCCCC3)ccc21	LGR2 antag 97.4, EWS-Fli inh 83.5 | DNA binder FP inactive
COC(=O)C[C@@H]1CC[C@@H]2[C@H](COc3ccc(NC(=O)c4ccc(F)cc4)cc3C(=O)N2C)O1	EWS-Fli inh 57 | DNA binder FP inactive
CCOC(=O)c1c(-c2ccc(C)cc2)csc1NC(=O)CCN1CCOCC1	EWS-Fli inh 81 | DNA binder FP inactive
CCOC(=O)CC1=NN(c2ccccc2)C(=O)C1	none
COc1cc(OC)cc(-c2cc3nc(C)c(CCC(=O)O)c(C)n3n2)c1	EWS-Fli inh 77 | DNA binder FP 44µM
COc1cc(C(=O)N2CCC(N3CCN(C)CC3)CC2)ccc1Nc1ncc2c(n1)N(C)c1ccccc1C(=O)N2C	EWS-Fli inh 59 (no result: PGC1a acetyl inh) | DNA binder FP inactive
CCOC(=O)C1CCCCN1C(=O)CCc1c(C)nc2cc(-c3ccccc3)nn2c1C (centres undefined)	EWS-Fli inh 51 | DNA binder FP inactive
CC1(C)N=C(N)N=C(N)N1c1ccc(OCCCOc2ccccc2)c(Cl)c1	EWS-Fli inh 58.8, PAX8 reporter 71.1 | DNA binder FP inactive
Cc1ccc(S(=O)(=O)Nc2cccc3c2O[C@H](CN(C)C(=O)Nc2ccc(C(F)(F)F)cc2)[C@H](C)CN([C@H](C)CO)C3=O)cc1	none
O=C(CN1C(=O)C(=O)c2ccccc21)c1ccc(Cl)cc1	EWS-Fli inh 60 | DNA binder FP inactive
CC(=O)c1ccc(NC(=O)c2noc3c2CCC3)cc1	LGR2 antag 64, EWS-Fli inh 60 | DNA binder FP inactive
CNC[C@@H]1Oc2ccc(N(C)C)cc2C(=O)N(C)C[C@H]1C	none (no result: LGR2 antag, EWS-Fli inh, PAX8 reporter, SIRT5 block, PGC1a acetyl inh)
COc1ccccc1CNC(=O)C[C@@H]1CC[C@@H]2[C@H](COC[C@@H](O)CN2C(=O)Nc2ccc(C(F)(F)F)cc2)O1	none
COc1cccc(CN2[C@@H](CO)[C@@H](c3ccccc3)C23CN(C(=O)C2CCCC2)C3)c1	none (no result: PAX8 reporter)
O=C1CN(S(=O)(=O)Cc2ccccc2)C[C@@H]2[C@H](c3ccc(C#Cc4ccc(F)cc4)cc3)[C@@H](CO)N12	none
Cc1ccc(S(=O)(=O)Nc2ccc3c(c2)C(=O)N([C@@H](C)CO)C[C@H](C)[C@@H](CN(C)Cc2ccc(C(F)(F)F)cc2)OCCCC[C@@H](C)O3)cc1	EWS-Fli inh 55, PAX8 reporter 97, SIRT5 block 17 | DNA binder FP inactive
O=C(CCc1ccccc1)NC(c1cccs1)c1cc(Cl)c2cccnc2c1O (centres undefined)	EWS-Fli inh 58, PAX8 reporter 78 (no result: PGC1a acetyl inh) | DNA binder FP inactive
C[C@@H]1CCCCO[C@H](CN(C)C(=O)c2ccccc2)[C@@H](C)CN([C@@H](C)CO)C(=O)c2cc(N(C)C)ccc2O1	none
C[C@@H]1CCCCO[C@@H](CN(C)Cc2ccncc2)[C@H](C)CN([C@H](C)CO)C(=O)c2cc(NC(=O)Nc3ccc4c(c3)OCO4)ccc2O1	none
CCN1/C(=C/C(C)=C/c2sc3ccccc3[n+]2CC)Sc2ccccc21	LGR2 antag 110!, EWS-Fli inh 78!, PAX8 reporter 102 | DNA binder FP 2.2µM
N=c1c2c(ncn1Cc1ccco1)Oc1ccc3ccccc3c1C2c1ccccc1 (centres undefined)	none (no result: rRNA inh HTS, EWS-Fli inh, SIRT5 block, PGC1a acetyl inh)
Cc1ccc(-n2ncc3c(N4CCCC4)ncnc32)c(C)c1	none (no result: LGR2 antag, rRNA inh HTS, EWS-Fli inh, SIRT5 block)
COc1ccc(C(=O)OCC(=O)Nc2nnc(-c3ccccc3)o2)cc1	none (no result: EWS-Fli inh)
O=c1ccc2[n+]([O-])c3ccc(O)cc3oc-2c1	EWS-Fli inh 57, PAX8 reporter 81 (no result: PGC1a acetyl inh) | DNA binder FP 14µM
CCN1C/C(=C/c2ccc(N3CCOCC3)cc2)C(=O)/C(=C/c2ccc(N3CCOCC3)cc2)C1	EWS-Fli inh 70.4 (no result: PGC1a acetyl inh) | DNA binder FP 15.4µM
COC(=O)c1ccc(CN2CC(=O)N3[C@@H](CO)[C@H](c4ccc(-c5cccnc5)cc4)[C@@H]3C2)cc1	none (no result: PAX8 reporter)
COC(=O)C[C@@H]1CC[C@@H]2[C@H](COc3ccc(NC(=O)Nc4cccc(Cl)c4)cc3C(=O)N2C)O1	EWS-Fli inh 59 | DNA binder FP inactive
